Screening results (PubChem)
HTR5A ag: activates human HTR5A in OPRM1-OPRD1 agonist counter-screen; P47898; HTR5A agonist assay, luminescence, cell-based; activation, % at 9.3 µM; hit rate 0.61% among 340,000; in the data active = activation mostly above about 9.5%, no sharp cut-off; inactive = mostly below about 7.6%
Target sequence (P47898 whole entry, looked up): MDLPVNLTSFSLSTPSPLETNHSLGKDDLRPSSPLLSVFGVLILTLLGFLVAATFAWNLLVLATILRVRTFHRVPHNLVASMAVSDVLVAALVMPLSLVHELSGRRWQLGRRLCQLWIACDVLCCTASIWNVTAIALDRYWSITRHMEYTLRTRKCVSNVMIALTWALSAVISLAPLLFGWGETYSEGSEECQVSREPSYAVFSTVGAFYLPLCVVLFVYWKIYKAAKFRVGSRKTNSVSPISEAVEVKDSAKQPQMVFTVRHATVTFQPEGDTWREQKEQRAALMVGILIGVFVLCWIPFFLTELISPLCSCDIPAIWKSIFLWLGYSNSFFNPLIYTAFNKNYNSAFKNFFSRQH
HTR5A inv ctr: counter-screen for OPRM1-OPRD1 inverse agonists: human HTR5A inverse agonism; P47898; HTR5A cell line, luminescence; inhibition, % at 9.3 µM; hit rate 0.083% among 340,000; AID 504634; in the data active = inhibition mostly above about 23%, no sharp cut-off; inactive = mostly below about 18%
OPRM1-OPRD1 inv: inverse agonists of human mu-delta opioid receptor heterodimerization; P35372+P41143; cell-based MOR-DOR heterodimer luminescence, inverse agonism; inhibition, % at 9.3 µM; hit rate 0.21% among 340,000; AID 504357; in the data active = inhibition above about 22%, passing the limit was not always enough
MOR-DOR ag: OPRM1-OPRD1 heterodimerization agonism; hit rate 0.3% among 340,000; P35372+P41143; cells, luminescence; activation, % at 9.3 µM
MOR-DOR ag conf: OPRM1-OPRD1 heterodimer agonism, confirmation; shares compounds with MOR-DOR ag; cells, MOR-DOR heterodimerization, luminescence complementation; activation, % at 9.3 µM; hit rate 45% among 830; AID 504904
HTR5A ag ctr2: HTR5A agonism, opioid heterodimer counter-screen | shares compounds with MOR-DOR ag | HTR5A agonist counterscreen, cell luminescence | activation, % at 9.3 µM | hit rate 8% among 830 | AID 504905; in the data active = activation above about 17%
Numbers stand for hits; i = inactive; nt = not tested or not shown; ! = a repeat was not active. This is a sample that favours compounds with a hit; in the whole collection about 1.1% have one here. Rule as the data show it, unless noted: active = activation above about 18%; inactive = the rest.

SMILES	HTR5A ag	HTR5A inv ctr	OPRM1-OPRD1 inv	MOR-DOR ag	MOR-DOR ag conf	HTR5A ag ctr2
Cc1noc(C)c1S(=O)(=O)Nc1ccc2c(c1)C(=O)N([C@H](C)CO)C[C@H](C)[C@@H](CN(C)S(=O)(=O)c1ccc(F)cc1)O2	i	i	i	i	nt	nt
C1=CC2=NC34CCCCC3CC3=C(CCCC3)N4C2=CC1=NC1CCCCC1 (stereo not given)	i	i	i	i	nt	nt
O=C1CS(=O)(=O)N(Cc2cccc(F)c2)c2ccc(Br)cc21	i	i	i	i	nt	nt
COc1cc(CNc2ccc(O)cc2)cc(Br)c1OCc1ccccc1F	i	i	i	28	i	i
CC/C(=N\NC(N)=O)c1ccc(OC(F)F)cc1	i	i	i	i	nt	nt
COCCCNc1oc(/C=C/c2ccccc2)nc1C#N	i	i	i	i	nt	nt
Cc1ccc(NC(=O)c2cc(S(=O)(=O)N3CCCCC3)c[nH]2)cc1C	i	i	i	30	i	i
O=C(Nc1ccc(Br)cc1)c1cc([N+](=O)[O-])cc([N+](=O)[O-])c1	i	i	i	22.4	i	i
COc1ccc(CN2CCc3c([nH]c4ccccc34)C2)cc1Br	i	i	i	i	nt	nt
CCOC(=O)C1(CCc2ccccc2)CCN(Cc2c(O)cccc2OC)CC1	i	i	i	292	i	i
CC(c1nnc(SCC(=O)c2c(N)n(C3CC3)c(=O)[nH]c2=O)n1-c1ccc(F)cc1)N(C)C (stereo not given)	i	i	i	i	nt	nt
Cc1[nH]c2ccccc2c1/C=N/Nc1nc(Nc2ccc(F)cc2)nc(N2CCOCC2)n1	i	i	i	i	nt	nt
CCCOc1ccc(C(=O)Nc2ccc(N3CCN(C(=O)c4ccco4)CC3)cc2)cc1	i	i	i	23.0	i	i
CC1(C)NC(=O)N(CCCC(=O)Nc2ccc(C(F)(F)F)cc2)C1=O	i	i	i	i	nt	nt
Cc1c(Cl)cccc1NC(=S)NCC(C)C	i	i	i	i	nt	nt
Cc1cc(=O)oc2cc(NC(=O)C3COc4ccccc4O3)ccc12 (stereo not given)	i	i	i	20.5	38.6	i
O=C(Nc1ccc2c(c1)C(=O)N(c1ccccc1)C2=O)c1cccs1	i	i	i	18	i	i
CCN(CC)CCCNC(=S)N1CCN(c2nc(-c3ccc(F)cc3)cs2)CC1	i	i	i	i	nt	nt
CC1(C)Cc2cccc(OCC(=O)Nc3ccc(OCC(N)=O)cc3)c2O1	i	i	i	i	nt	nt
c1cncc(CNc2nc(-c3cccnc3)nc3ccccc23)c1	i	i	i	i	nt	nt
O=C(CCc1nc2ccccc2s1)NCc1ccccc1F	i	i	i	i	nt	nt
Cc1ccc2c(c1)c1nnc(SCC(=O)Nc3ccc(N(C)C)cc3)nc1n2CC(=O)O	13	i	i	i	nt	nt
COC(=O)c1sc(NC(=O)CN2CCN(c3cccc(Cl)c3)CC2)c(C(=O)OC)c1C	i	i	i	i	nt	nt
C[C@H](NC(=O)C1CCN(S(=O)(=O)c2ccccc2)CC1)C(=O)NCc1ccc(Cl)cc1Cl	i	i	i	i	nt	nt
CCOc1cc(N2CCOCC2)c(OCC)cc1NC(=O)CN1C(=O)N(C)C2(CCCCC2)C1=O	i	i	i	i	nt	nt
SMILES	HTR5A ag	HTR5A inv ctr	OPRM1-OPRD1 inv	MOR-DOR ag	MOR-DOR ag conf	HTR5A ag ctr2
OCc1ccc2c(c1)c(-c1ccc3c(c1)OCCO3)c(-c1ccccc1)n2-c1ccccc1	i	i	i	i	nt	nt
COc1ccc(C(C)(C)C)cc1NC(=O)COC(=O)C1=NNC(=O)CC1	i	i	i	i	nt	nt
CC(=O)c1cccc(NC(=O)NCc2ccccn2)c1	i	i	i	i	nt	nt
Nc1c(NCCN2CCCCC2)c2ccccc2oc1=O	i	i	i	53.3	i	i
Cc1ccc(NC(=O)NCC(c2ccccc2)N(C)C)cc1 (stereo not given)	i	i	i	353	23	17
OC(CNC1CCCc2ccccc21)COc1ccc2ccccc2c1 (stereo not given)	i	i	i	42.2	31.1	i
COc1ccc(C(CNc2nc(-c3cccnc3)nc3ccccc23)N(C)C)cc1 (stereo not given)	i	i	i	160	i	i
COc1ccccc1NC(=O)c1sc2nc(C)cc(C)c2c1N	i	i	i	24	108	i
COc1ccc(CCn2c(C)cc(C(=O)CN3C(=O)C(=O)N(Cc4ccco4)C3=O)c2C)cc1	i	i	i	i	nt	nt
COc1ccc(/C=C/C(=O)NC(=S)NCCc2ccc(OC)c(OC)c2)cc1	i	i	i	30	55	i
CSc1nc(C)cc(Oc2ccc(=O)n(C)n2)n1	i	i	i	i	nt	nt
COC(=O)c1ccccc1NC(=O)COC(=O)/C=C/c1ccco1	i	i	i	21	i	i
O=C(Cn1c(-c2ccccc2)c[n+]2ccsc12)c1ccc(Br)cc1	i	i	i	170.9	i	i
c1ccc(C2[C@H]3CN(Cc4cccnc4)[C@H](c4ccccc4)C34CC2(c2cccnc2)C4)cc1 (stereo not given in full)	i	i	i	80	75	i
COc1ccccc1CCc1nnc(CCC(=O)NC(C)Cc2ccsc2)o1 (stereo not given)	9.9	i	i	i	nt	nt
COc1cc(C(=O)NCC(c2cccs2)N(C)C)cc(Cl)c1OC(C)C (stereo not given)	i	i	i	48.0	i	i
CC[C@]1(C(=O)OC)[C@H]2C(=O)N(C)C(=O)[C@H]2[C@H]2CN=C(SCc3ccc(OC)cc3)N21	i	i	i	i	nt	nt
COc1cccc(C2c3[nH]c4ccccc4c3C[C@H]3C(=O)N(CCCOC(C)C)CC(=O)N23)c1 (stereo not given in full)	i	i	i	18	i	i
Cc1cc2oc(C(=O)N(Cc3ccccc3)C3CCS(=O)(=O)C3)c(C)c2cc1C (stereo not given)	i	i	i	40	21	i
O=C1c2ccccc2N[C@@H]2C=CC[C@@H]2N1O	i	i	i	i	nt	nt
CS(=O)(=O)N(CC(=O)Nc1ccc(Br)cc1)C1CCCCC1	i	i	i	i	nt	nt
